# Measured values reported in PMC4552634, “A New Set of Chemical Starting Points with Plasmodium falciparum Transmission-Blocking Potential for Antimalarial Drug Discovery” (PLoS ONE, 2015).
# Read-outs that look alike come from different tables or passages of the source. About 3,200 (25%) of roughly 13,000 compounds showed an effect of 50% or more. The list shows a part of the results.
# Tested on: P. falciparum stage V gametocytes
# Design: BacTiter-Glo ATP luminescence viability of purified stage V gametocytes in 384-well plates, per cent inhibition versus DMSO
# Settings: 48 h, 5 µM, inhibitor
compound,measurement,setting,value
C=CCc1cccc(OC)c1OCCCON1C(N)=NC(N)=NC1(C)C [TCMDC-131337],% Inhibition,,-10.44%
CN(C)CCCN(C)C(=O)c1cc2cc(-c3ccccc3)ccc2n1S(=O)(=O)c1ccccc1 [TCMDC-139127],% Inhibition,,25.92%
COc1ccc(C(=O)CCC(=O)N(Cc2ccc(-c3ccc(CNCCc4ccc(S(C)(=O)=O)cc4)cn3)cc2)C(C)CN(C)C)cc1F (stereo not shown) [TCMDC-141512],% Inhibition,,102.4%
Cc1cc2nc(-c3ccc(/C=C/C(=O)NCCc4ccccc4)cc3)[nH]c2cc1C [TCMDC-140438],% Inhibition,,-13.04%
CS(=O)(=O)c1ccc(CNCc2cccc(-c3cccc(-c4nc5cc(C(F)(F)F)ccc5[nH]4)c3)c2)cc1.O=C(O)C(F)(F)F [TCMDC-132899],% Inhibition,,-4.854%
NC(N)=NC(=O)Nc1cc(Cl)c(F)c(Cl)c1 [TCMDC-137512],% Inhibition,,-14.8%
O=C(Nc1ccc(-c2cccc(-c3nc4ccccc4[nH]3)c2)cc1)c1cnn2cccnc12 [TCMDC-136863],% Inhibition,,-40.98%
O=C(NCCCCN1CCC(c2ccc3c(c2OCc2ccncc2)CCCC3)CC1)c1ccc(NC(=O)c2ccc(Cl)cc2)cc1 [TCMDC-138725],% Inhibition,,119.9%
COc1ccc(O)c(Cc2cnc3nc(N)[nH]c(=O)c3c2C)c1 [TCMDC-137766],% Inhibition,,-34.15%
Nc1ncc(-c2ccc(NC(=O)Nc3cc(C(F)(F)F)ccc3F)cc2)c(N)n1 [TCMDC-133420],% Inhibition,,7.471%
CCOc1cc(C(=O)NCCCN2CCN(c3cccc(Cl)c3)CC2)ccc1-c1nc2cc(Cl)c(F)cc2[nH]1 [TCMDC-140097],% Inhibition,,-13.16%
CC(=O)C1(c2ccccc2)CCN(CCC2(c3ccc(Cl)c(Cl)c3)CN(C(=O)Nc3cccc(C(F)(F)F)c3)CCO2)CC1 (stereo not shown) [TCMDC-135342],% Inhibition,,34.05%
O=C(Nc1cccc(-c2cccc(-c3nc4ccc(F)cc4[nH]3)c2)c1)c1ccoc1 [TCMDC-136841],% Inhibition,,83.89%
Oc1ccc2nc(Nc3ccccc3)nc(NCCc3ccccc3)c2c1 [TCMDC-138404],% Inhibition,,68.97%
CCN1CCN(CCCNc2c3ccc(Cl)cc3nc3ccc(O)cc23)CC1 [TCMDC-137583],% Inhibition,,70.77%
CCNc1cc(C(=O)N[C@@H](Cc2ccccc2)[C@H](O)CNC2(CCC(C)C)CC2)cc(N2CCCCS2(=O)=O)c1 [TCMDC-135245],% Inhibition,,4.245%
COC(=O)c1ccc(NC(=O)Nc2cccc(CCNCc3ccccc3)c2)cc1 [TCMDC-141910],% Inhibition,,76.66%
COc1ccc2ccc(F)c(CC(=O)N3CCOC(CNCc4cccc(-c5ccsc5)n4)C3)c2n1 (stereo not drawn) [TCMDC-135027],% Inhibition,,10.39%
COc1ccc2nccc(NC(=O)N3CCC(NCc4cc5c(F)ccc(F)c5[nH]4)CC3)c2n1 [TCMDC-140784],% Inhibition,,-20.31%
O=C(NCc1ccco1)c1ccc(CN2CCN(C(c3ccccc3)c3ccccc3)CC2)cc1 [TCMDC-140763],% Inhibition,,-11.73%
Cc1cccc(Cn2nc(-c3ccccc3)c(N3CCCCC3)cc2=O)c1 [TCMDC-125526],% Inhibition,,-20.8%
CN1CCN(CC(=O)Nc2cccc(-c3ccc(-c4nc5ccc(C(F)(F)F)cc5[nH]4)cc3)c2)CC1 [TCMDC-136984],% Inhibition,,-3.609%
O=S(=O)(Nc1ccc(CCN2CCC(N3CCCCC3)CC2)cc1)c1cccc(C(F)(F)F)c1 [TCMDC-134090],% Inhibition,,84.05%
Cc1ccc(Nc2nc(NN=Cc3ccc(-c4ccc([N+](=O)[O-])cc4)o3)nc(N3CCOCC3)n2)cc1Cl [TCMDC-123853],% Inhibition,,16.13%
Cc1ncccc1-c1cccc2c(NC(=O)Nc3ccc4nccc(N5CCN(C)CC5)c4c3)cccc12 [TCMDC-139369],% Inhibition,,-6.373%
CCOc1cc(C(=O)NC2CCN(Cc3ccccc3)CC2)ccc1-c1nc2ccc(Cl)cc2[nH]1 [TCMDC-140912],% Inhibition,,-17.04%
Cc1cc(Nc2ncc(C#N)c(Nc3ccccc3C(N)=O)n2)ccc1N1CCN(C)CC1 [TCMDC-134115],% Inhibition,,104.7%
O=C(C=Cc1cn(-c2ccccc2)nc1-c1ccccc1)N1CCN(c2ccncc2)CC1 [TCMDC-125256],% Inhibition,,13.7%
CN(C)C1CCN(Cc2ccc(N3CCN(Cc4cccc5[nH]ccc45)CC3)nc2)CC1 [TCMDC-125091],% Inhibition,,12.57%
O=C(CCc1ccc(Cl)cc1Cl)NC1CCC(CN2CCC(c3c[nH]c4ccccc34)CC2)CC1 (stereo not shown) [TCMDC-140262],% Inhibition,% Inhibition,-48.76%
Cn1nc(-c2ccc(CNC3CCc4ccccc43)cc2)c2cnc(NCCN3CCCC3)nc21 (stereo not drawn) [TCMDC-135033],% Inhibition,,65.68%
N#Cc1ccc(N[C@@H](CC2CCCCC2)C(=O)NCc2cc(F)c(F)cc2F)c2ccccc12 [TCMDC-136630],% Inhibition,,-9.58%
N#Cc1ccc(C2CCN(CC[C@H](N)Cc3ccc(Cl)s3)CC2)cc1 [TCMDC-132358],% Inhibition,,63.71%
CS(=O)(=O)Nc1ccc2[nH]cc(C3CCN(CCCCCNC(=O)/C=C/c4ccc(Cl)c(Cl)c4)CC3)c2c1 [TCMDC-139325],% Inhibition,,-23.44%
COc1ccc2nccc(N(C)CC3(O)CCC(NCc4cc5c(cn4)OCCO5)CC3)c2n1 (stereo not drawn) [TCMDC-134497],% Inhibition,,30.63%
CC(=O)c1ccc(NC(=O)Nc2ccc3nccc(N4CCN(C)CC4)c3c2)cc1 [TCMDC-139331],% Inhibition,,-18.7%
Nc1nc(N)c2c(ccc3nn(C4CCCC4)cc32)n1 [TCMDC-137960],% Inhibition,,-20%
COc1cc2c(cc1C(F)(F)F)N(C(=O)Nc1ccc(Br)cn1)CC2 [TCMDC-139015],% Inhibition,,-19.75%
COc1ccc(Nc2ncc(C#N)c(Nc3ccccc3C(N)=O)n2)cc1N1CCN(C)CC1 [TCMDC-134117],% Inhibition,,-97.62%
CN(C(=O)c1ccccc1)C1c2cc(C#N)ccc2OC(C)(C)C1O (stereo not shown) [TCMDC-131573],% Inhibition,,-17.79%
CCCCN(CCCC)C(=N)c1cccc2c1CCCC2 [TCMDC-131553],% Inhibition,,17.3%
N#Cc1cccc(-c2nc(NCc3cccc(C(F)(F)F)c3)nn2-c2cccc(C(F)(F)F)c2)c1 [TCMDC-133548],% Inhibition,,-85.5%
C=C1N(C)c2cc([N+](=O)[O-])c(N)cc2C1(C)C [TCMDC-125319],% Inhibition,,-63.8%
Clc1ccc2c(NCCc3ccccc3)ccnc2c1 [TCMDC-138551],% Inhibition,,-1.928%
CC(C)CCn1c(Sc2ccc([N+](=O)[O-])cc2C(F)(F)F)nnc1-c1ccccc1Cl [TCMDC-135484],% Inhibition,,10.18%
Cc1cccc2nc(-c3ccc(-c4cccc(CN5CCCC(N)C5)c4)s3)[nH]c12.O=C(O)C(F)(F)F (stereo not drawn) [TCMDC-133874],% Inhibition,,63.62%
O=C(CCc1ccc(Cl)cc1Cl)NC1CCC(CN2CCC(c3c[nH]c4ccccc34)CC2)CC1 (stereo not shown) [TCMDC-140296],% Inhibition,% Inhibition,-15.31%
CCCOc1ccc(C=C(CC(=O)O)c2nc3ccccc3s2)cc1OCC [TCMDC-125020],% Inhibition,,4.95%
COc1ccc(-c2nc(NC(=O)CSc3ccccc3)sc2C)cc1 [TCMDC-123814],% Inhibition,,23.99%
COc1ccc2nc(C)cc(NN=Cc3cccc(F)c3)c2c1 [TCMDC-142084],% Inhibition,,32.42%
COc1ccc(Cl)cc1N1CCN(CCCNC(=O)c2ccc(-c3nc4ccncc4[nH]3)c(Br)c2)CC1 [TCMDC-140145],% Inhibition,,-23.34%
COc1ccc(CCc2ccc(-c3c(C)[nH]c(C)c(Cl)c3=O)cc2)cc1 [TCMDC-135654],% Inhibition,,77.1%
Cc1[nH]c(C)c(-c2ccc(OCc3ccc(F)cc3)cc2)c(=O)c1Cl [TCMDC-132415],% Inhibition,,7.51%
CC(C)(C)c1ccc(CN2CCCCC(NC(=O)c3cc(-c4ccccc4F)cs3)C2)cc1 (stereo not shown) [TCMDC-134465],% Inhibition,,82.77%
COc1cc(N(C)Cc2cnc3nc(N)nc(N)c3n2)cc(OC)c1OC [TCMDC-137363],% Inhibition,,43.25%
O=C(NC1CCCCC1)N(Cc1cccc(-c2ccc(CNCc3ccc4c(c3)OCO4)cc2)c1)C1CCN(Cc2ccccc2)CC1 [TCMDC-140632],% Inhibition,,106.9%
O=C(Nc1ccc(Cl)c(Cl)c1)N1CCC(NCc2cccc([N+](=O)[O-])c2)CC1 [TCMDC-141277],% Inhibition,,22.25%
COc1cc(-c2cc3cc(Cl)c(Cl)cc3[nH]2)ccc1C(=O)NC1CCN(Cc2ccccc2)CC1 [TCMDC-141288],% Inhibition,,-32.17%
COc1ccc(N2CCN(CCCCNC(=O)c3ccc(NC(=O)c4ccc(Cl)cc4)cc3)CC2)c(C)c1 [TCMDC-138431],% Inhibition,,-16.53%
CCC[C@@H]([C@@H](CC1CCCCC1)C(=O)N[C@H](C(=O)Nc1nccs1)C(C)(C)SCCOCCOCC)N(O)C=O [TCMDC-137777],% Inhibition,,29.4%
CC(=O)Nc1ccc2[nH]cc(C3CCN(CC4CCC(NC(=O)/C=C/c5ccccc5Cl)CC4)CC3)c2n1 (stereo not shown) [TCMDC-140111],% Inhibition,,60.6%
CCCCCCCc1c2c(C)c(C(=O)OCC)nc-2cc2n1CC(C)=C2C [TCMDC-124023],% Inhibition,,93.66%
N=C(N)NN=CC(=O)Nc1ccc(C(F)(F)F)cc1 [TCMDC-137560],% Inhibition,,10.99%
O=C(/C=C/c1ccc(Cl)c(Cl)c1)NCC[C@@H]1C[C@H]1CCN1CCC(c2c[nH]c3ccccc23)CC1 [TCMDC-139466],% Inhibition,,86.41%
Cc1nc2ccc3ccc(CNc4ccc(C(=O)N[C@@H](CCC(=O)O)C(=O)N[C@@H](Cc5cccs5)C(=O)O)c(F)c4)cc3c2c(=O)[nH]1 [TCMDC-137819],% Inhibition,,7.673%
COc1ccc(Nc2nccc(N3CCC(NC(=O)c4cccc(C#N)c4)C3)n2)cc1 (stereo not shown) [TCMDC-133609],% Inhibition,,-14.42%
CC(Cc1ccc(OCc2ccc(CCN(C)C)cc2)cc1)NCCc1cccc(Cl)c1 (stereo not shown) [TCMDC-139644],% Inhibition,,101.3%
